In the library only some 3.2% were active in any assay of this set; here they are far more common.
ANO1 activ = TMEM16A chloride channel activators or potentiators, primary screen, cell-based, HTS. actives 0.3% (n = 340,000). Anoctamin-1 (Mus musculus), Q8BHY3. B-score at 10 µM. AID 623877, 2012. HEK293 TMEM16A/YFP-H148Q/I152L, iodide quench fluorescence; hits give low values;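 active = fluorescence-ratio B-score plate-corrected deviation score at least 3 library SD below zero, with starting fluorescence score within 5 deviations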;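 note: channel opened by trigger with iodide after compound preincubation; score built on the fluorescence ratio of max minus min over baseline; more negative score means more quench and so TMEM16A activation or potentiation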
Target sequence (Q8BHY3 whole entry, looked up): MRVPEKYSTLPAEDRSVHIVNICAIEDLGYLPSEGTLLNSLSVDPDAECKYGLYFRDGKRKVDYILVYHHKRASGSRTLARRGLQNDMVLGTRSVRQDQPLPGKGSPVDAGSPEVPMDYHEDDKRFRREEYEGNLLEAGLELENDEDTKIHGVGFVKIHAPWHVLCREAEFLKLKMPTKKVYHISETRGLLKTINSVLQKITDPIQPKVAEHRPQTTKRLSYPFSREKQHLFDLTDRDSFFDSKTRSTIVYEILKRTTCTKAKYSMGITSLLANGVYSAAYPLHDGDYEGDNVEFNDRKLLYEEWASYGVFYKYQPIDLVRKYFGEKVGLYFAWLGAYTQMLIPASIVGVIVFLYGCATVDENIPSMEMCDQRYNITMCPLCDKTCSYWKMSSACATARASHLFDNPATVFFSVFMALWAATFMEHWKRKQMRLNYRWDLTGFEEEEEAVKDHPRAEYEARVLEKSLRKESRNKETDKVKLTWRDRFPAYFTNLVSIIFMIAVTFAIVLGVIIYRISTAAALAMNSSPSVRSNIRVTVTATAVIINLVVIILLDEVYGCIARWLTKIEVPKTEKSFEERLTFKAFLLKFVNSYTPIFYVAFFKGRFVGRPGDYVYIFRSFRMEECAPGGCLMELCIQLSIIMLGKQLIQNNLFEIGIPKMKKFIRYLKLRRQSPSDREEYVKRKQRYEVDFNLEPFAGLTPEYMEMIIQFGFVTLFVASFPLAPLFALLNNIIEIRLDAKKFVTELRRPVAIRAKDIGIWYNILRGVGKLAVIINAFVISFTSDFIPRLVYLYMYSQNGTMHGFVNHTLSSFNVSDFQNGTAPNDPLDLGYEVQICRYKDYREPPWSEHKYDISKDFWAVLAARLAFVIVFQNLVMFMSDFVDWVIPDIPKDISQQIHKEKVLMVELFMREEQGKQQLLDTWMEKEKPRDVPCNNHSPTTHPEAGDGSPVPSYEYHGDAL
Kir21 inh = inhibitors of mouse Kir2.1 inward-rectifier potassium channel; B-score at 10 µM; Inward rectifier potassium channel 2 (Mus musculus), P35561; HEK293-Kir2.1, FluxOR thallium flux fluorescence; hits give low values; AID 1672, 2009; actives 0.85% (n = 310,000);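 active = fluorescence ratio B-score at or below minus 3 SD of library scores, with starting-brightness B-score within 2 SD, cut at about -4.2 in these data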;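 note: channel flux triggered by added potassium and thallium sulfate stimulus; B-score of peak minus minimum fluorescence over baseline after thallium stimulus; more negative B-score means stronger Kir2.1 block with less thallium influx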
TMEM16A inh = TMEM16A chloride channel inhibitors, primary screen, cell-based, HTS; Anoctamin-1 (Mus musculus), Q8BHY3; HEK293 TMEM16A/YFP iodide influx fluorescence, ionomycin; normalized B-score (activity score, 25-100; higher = stronger inhibition) at 10 µM; actives 1.2% (n = 310,000); AID 588511, 2011;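 active = ratio plate-corrected score three or more library SD toward inhibition, starting fluorescence score within five deviations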;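 note: score derived from kinetic fluorescence span divided by baseline fluorescence per well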
CHT PAM = CHT positive allosteric modulators, primary screen, cell-based, membrane potential dye, choline EC20; High affinity choline transporter 1 (Homo sapiens), Q9GZV3; actives 0.49% (n = 310,000); AID 488977, 2010; CHT-expressing cells; hits give high values; LV-AA mutant CHT in HEK293 cells; B-score at 10 µM;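 active = initial fluorescence not abnormally high and integrated response B-score, plate-corrected, over 3 SD above library mean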
Rce1 inhib = yeast Rce1p protease inhibitors, primary screen, biochemical, fluorescence, cell-free homogeneous. calls only. AID 2563, 2010. actives 0.27% (n = 290,000). yeast membranes, quenched prenylated peptide cleavage fluorescence. CAAX prenyl protease 2 (Saccharomyces cerevisiae (strain ATCC 204508 / S288c)), Q03530;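 active = fall in fluorescence gain of 50% or more versus controls, with final raw signal at or below 3038400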
CHT block = inhibitors of human choline transporter CHT. CHT-expressing cells, membrane potential dye, choline response; hits give low values. B-score at 10 µM. actives 0.86% (n = 310,000);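 active = B-score over 3 SD under the library average, and starting fluorescence ratio not unusually high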;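 note: choline stimulus applied at its EC90 after an EC20 pre-addition; B-score computed on integrated fluorescence ratio after choline addition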
CHT activ conf = CHT activators, confirmation, cell-based, membrane potential dye, duplicate | AID 504833, 2011 | shares compounds with CHT PAM | activation, % at 10 µM | CHT-expressing cells, membrane potential dye fluorescence (FDSS); % of choline EC20–EC90 response window; HEK293 expressing CHT LV-AA mutant; choline added at its EC20 | actives 91% (n = 2,500);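 active = primary screen active, with duplicate mean activation above negative control mean plus 3 SD, cut at about 11% in these data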
HEK293 MP dye = membrane potential response in parental HEK293 cells, counter-screen for CHT activator project, cell-based, membrane potential dye; AID 623908, 2012; membrane potential dye fluorescence (FDSS); measured after EC20 choline addition; shares compounds with CHT PAM; actives 62% (n = 2,500); ratio readout change at 10 µM, hits read low;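 active = duplicate-averaged ratio beyond 3 SD from buffer wells, up or down, though filed actives are nearly all decreases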
Numbers stand for hits; – = inactive; · = no result shown; + = active, no number.

SMILES | ANO1 activ | Kir21 inh | TMEM16A inh | CHT PAM | Rce1 inhib | CHT block | CHT activ conf | HEK293 MP dye
Nc1c2c(nc3ccccc13)N(c1ccccc1)CC2 | – | – | – | – | – | – | · | ·
CCCCN(CC)CCNC(=O)CCC(=O)Nc1ccc2nc(N3CCN(C)CC3)cc(C)c2c1 | – | – | – | – | – | – | 41.6 | –
CCC(C)(C)n1nnnc1C(C(C)C)N1CCN(C)CC1 (configuration not stated) | – | – | – | – | – | – | · | ·
COc1cccc(NC(=O)CCN2CCOCC2)c1 | – | – | – | – | – | – | · | ·
O=C(C[n+]1cc(-c2ccc(Br)cc2)n2c1CCCCC2)c1ccccc1 | – | – | – | – | – | – | 23.4 | –
Cc1cc(C)n(-c2nc(SCCN(C)C)c3c4c(sc3n2)COC(C)(C)C4)n1 | – | – | – | – | – | – | 41 | -45
CN1CCN(S(=O)(=O)c2ccc3c4c(cccc24)C(=O)N3)CC1 | – | – | – | 10 | – | – | 84 | -85
O=C(CCC1CCCCC1)NCCN1C2=NC[C@H](Cc3ccccc3)N2C[C@H]1Cc1ccc(O)cc1 | – | – | – | 6.8 | – | – | 40 | –
CCCn1cc(C(=O)OCC)c(=O)c2cc(F)c(F)cc21 | – | – | – | – | – | – | · | ·
C[n+]1c2n(c3ccccc31)N=C(c1cc(C(C)(C)C)c(O)c(C(C)(C)C)c1)CS2 | – | -7.81 | 100 | 39.5 | + | – | 66.2 | -36
CCC(C)(C)n1nnnc1C(C(C)C)N1CCSCC1 (configuration not stated) | – | – | – | – | · | – | – | –
COc1ccccc1NS(=O)(=O)c1cccc(NS(=O)(=O)c2cc(C(=O)O)ccc2OC)c1 | – | · | · | · | · | · | · | ·
CN(C)Cc1ccc(-c2nc3cccc4c3n2CCNC4=O)cc1 | – | – | – | – | – | – | 50.7 | -38.3
CC(NS(=O)(=O)c1ccccc1)C(=O)Nc1ccc2c(c1)OCCO2 (configuration not stated) | – | – | – | – | – | – | · | ·
COCCN(C(=O)COC(=O)c1cc(C)oc1C)c1c(N)n(Cc2ccccc2)c(=O)[nH]c1=O | – | – | – | – | – | – | · | ·
CCCCc1ccc(NC(=S)NCCN2CCOCC2)cc1 | – | – | – | – | – | – | · | ·
O=C(COc1ccc(Br)cc1Cl)NC1CCCCC1 | – | – | – | – | – | – | · | ·
CCOC(=O)c1cnc2c(C(F)(F)F)cccc2c1NCCCN1CCOCC1 | – | – | – | – | – | – | 43 | -67
c1ccc2c(c1)nc(N1CCCCCC1)c1ccccc12 | – | – | – | – | – | – | · | ·
CCN(CC)c1ccc(C(=O)OCC(=O)Nc2ccc3[nH]c(=O)[nH]c3c2)cc1 | – | – | – | – | – | – | · | ·
NC1=NC[C@H](Cc2ccccc2)N1CC1CCCCC1 | – | – | – | – | – | – | 32 | –
CN1CCc2c(sc3nc(SCC(N)=O)n(-c4ccc(Cl)cc4)c(=O)c23)C1 | – | – | – | 6.8 | – | – | 46 | -34
COc1cccc(-c2nnc(SCC(=O)OC(C)C)n2Cc2ccco2)c1 | – | – | – | – | – | – | · | ·
COC(=O)CN(c1nc(C)cc(OC)n1)S(=O)(=O)c1ccccc1 | – | – | · | · | – | · | · | ·
Cc1cc(C)c2cc3c(ccn3C3OC[C@H](O)[C@H](O)[C@H]3O)cc2n1 (some centres not stated) | – | – | – | – | – | – | 62 | -46
SMILES | ANO1 activ | Kir21 inh | TMEM16A inh | CHT PAM | Rce1 inhib | CHT block | CHT activ conf | HEK293 MP dye
Cc1ccccc1NC(=O)COC(=O)c1cc(S(=O)(=O)N2CCOCC2)ccc1C | – | · | · | · | · | · | · | ·
CCOc1ccc(N2CC(C(=O)NC3CCCC3)CC2=O)cc1 (configuration not stated) | – | – | – | – | – | – | · | ·
CCOC(=O)c1cnc2ccc(OCC)cc2c1N1CCN(C)CC1 | – | – | – | 8.4 | – | – | 41 | -40
CCOC(=O)c1ccccc1NC(=O)COC(=O)CCC(=O)c1ccc(C)cc1 | – | – | – | – | – | – | · | ·
O=C(COC(=O)c1ccc(O)cc1O)Nc1ccc2ccccc2c1 | – | · | · | · | · | · | · | ·
N#CC1=C(N)Oc2cc(N)ccc2C1c1cccc(Br)c1 (configuration not stated) | – | – | – | – | – | – | 34 | –
CCC(O)(CC)C(=O)N/N=C/c1cc(Br)cc(Br)c1O | – | – | – | – | – | – | 14 | –
CN(C)C1=NC[C@H](Cc2ccccc2)N1CCC1CCCC1 | – | · | – | – | · | – | 27 | –
COc1ccc(CC(=O)O/N=C(\N)Cc2cccc3ccccc23)cc1OC | – | – | – | – | – | – | · | ·
Cc1sc2nc(SCC(=O)N(C)Cc3ccccc3)n(-c3ccccc3)c(=O)c2c1C | – | – | – | – | – | – | · | ·
C/C(=N\Nc1ccccn1)c1ccc(C#N)cc1 | – | – | – | – | – | – | 30 | -56
CN(C)c1cc(Nc2ccc(O)cc2)c([N+](=O)[O-])c2nonc12 | – | – | – | – | – | – | · | ·
COc1ccc(-c2nc3cnccn3c2Nc2ccc(C)cc2)cc1 | – | – | – | – | – | – | 36 | -28
Cc1sc2cc(-c3cccc([N+](=O)[O-])c3)c(-c3cccc([N+](=O)[O-])c3)c[n+]2c1C | – | – | – | 8.4 | – | – | 56 | -88
COc1ccc(OC)c(C2C(C(=O)c3cc4ccccc4o3)=C(O)C(=O)N2c2cc(C)on2)c1 (configuration not stated) | – | – | – | – | – | – | 11 | –
Nc1c2c(nc3ccn(-c4ccccc4)c(=O)c13)CCCCC2 | – | – | – | – | – | – | 49 | -50
CC(=O)Nc1ccc(S(=O)(=O)N2c3ccccc3NC(=O)CC2C)c(Cl)c1 (configuration not stated) | – | – | – | – | – | – | · | ·

Screens (PubChem BioAssay)
